The results in this text go back to the supplement of paper PMC6555819.

Common to all, as to experiment: PBM binding z-score (relative to random genomic background probes); higher = stronger binding; sequences stand for … in GC…GCGATTGACAGCGTAGAATGAAGG
Assay [1] concerns PPARg:RXRa DBDmut IVT, anti-RXR (DBD mutation: RXRa K156A/R161A, NR concentration 270 nM, RXRa partner concentration 90 nM). In a few lines: (§1)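 Custom Agilent 4×180K protein-binding microarrays carried double-stranded probes, each with a 34-nt variable region. These regions held direct-repeat seeds, single-nucleotide variants, half-site ablations and random human genomic background sequences. Ligand-free nuclear receptor dimers were incubated on the arrays for 1 h, antibodies against each partner (one per run) detected binding, and scanned fluorescence was regression-normalized. Binding z-scores take the random background probes as reference.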

Assay [2] concerns PPARg:RXRa IVT, anti-PPARg (NR concentration 270 nM, RXRa partner concentration 90 nM). In a few lines:
as §1

For assay [3], the system named is PPARg DBDmut:RXRa IVT, anti-PPARg (DBD mutation: PPARg1 K132A/R137A, NR concentration 270 nM, RXRa partner concentration 90 nM). In a few lines: as §1
Assay [4] relates to PPARg DBDmut IVT, anti-PPARg (DBD mutation: PPARg1 K132A/R137A, NR concentration 270 nM). In a few lines:
as §1

In assay [5] the test system is PPARg homodimer (NR concentration 180 nM). In a few lines: as §1
For assay [6], the system named is PXR:RXRa (NR concentration 270 nM, RXRa partner concentration 90 nM). In a few lines: as §1
For assay [7], the system named is PXR homodimer (NR concentration 270 nM). In a few lines: as §1
The test system of assay [8] is RARa:RXR (NR concentration 270 nM, RXRa partner concentration 90 nM). In a few lines:
as §1

Assay [9] concerns RARa homodimer (NR concentration 270 nM). In a few lines:
as §1

In assay [10] the test system is RARb:RXRa (NR concentration 270 nM, RXRa partner concentration 90 nM). In a few lines: as §1
The subject of assay [11] is RARb homodimer (NR concentration 270 nM). In a few lines:
as §1

Assay [12] concerns RARg:RXRa (NR concentration 270 nM, RXRa partner concentration 90 nM). In a few lines: as §1
Assay [13] has as its system RARg homodimer (NR concentration 270 nM). In a few lines:
as §1

Assay [14] concerns RXRa DBDmut IVT, anti-RXR (DBD mutation: RXRa K156A/R161A, NR concentration 90 nM). In a few lines: as §1
In assay [15] the test system is RXRa homodimer (NR concentration 180 nM). In a few lines:
as §1

In assay [16] the test system is THRa:RXRa (NR concentration 90 nM, RXRa partner concentration 90 nM). In a few lines:
as §1

In assay [17] the test system is THRa homodimer (NR concentration 90 nM). In a few lines:
as §1

Assay [18] deals with VDR:RXRa (NR concentration 270 nM, RXRa partner concentration 90 nM). In a few lines:
as §1

Assay [19] concerns VDR homodimer (NR concentration 270 nM). In a few lines:
as §1

For TGAATGAGGTTAAAGATCAGGGCACGTGGCGTCG, the PBM binding z-score was 2.37 in [1]; 3.82 in assay [2]; 1.31 in assay [3]; 1.27 in assay [4]; 0.587 in assay [5]; 2.32 in assay [6]. In addition, the PBM binding z-score came out at 0.062 in assay [7]; 3.3 in assay [8]; 0.14 in assay [9]; 2.41 in assay [10]; 1.91 in assay [11]; 2.84 in assay [12]. The PBM binding z-score in assay [13] came to 1.59; in assay [14] it was 0.869; in assay [15] it was 3.95; in assay [16], 3.35; in assay [17] it was 1.32; in assay [18], 2.19. Further, in assay [19], the PBM binding z-score was found to be 1.03.

With TCTCGGTGGACACGAAAGGTCAGAGCTCGACATC, the PBM binding z-score in [1] is 1.22; in assay [2], 1.82; in assay [3], -0.273; in assay [4], -0.543; in assay [5], 3.39; in assay [6] it was 3.87. The PBM binding z-score in [7] is 0.441; in [8], 4.59; in assay [9], -0.0957; in assay [10] it was 3.86; in assay [11], 4.36; in assay [12], 4.38. In addition, the PBM binding z-score in [13] came out at 4.33; in assay [14], 0.665; in assay [15], 4.52; in [16] it was 2.96; in [17], 0.543; in assay [18], 2.84. The PBM binding z-score in assay [19] is 0.45.

With CCTGCTAGGTCCTGGTCAGCTAATCTACAGTATG, the PBM binding z-score in assay [1] was 0.239; in assay [2], -0.294; in assay [3], -1.02; in assay [4], -0.479; in assay [5] it was -0.652; in assay [6], -0.461. The PBM binding z-score is -0.864 in assay [7]; -0.0873 in [8]; -0.971 in assay [9]; 0.56 in assay [10]; 0.0603 in assay [11]; -0.177 in assay [12]. The PBM binding z-score in assay [13] was -0.17; in assay [14], -0.107; in assay [15], -0.298; in [16], -0.0341; in assay [17] it was -0.199; in [18] it was -0.588. In assay [19], the PBM binding z-score is -0.989.

Take CGTCCCAGGTCATAGGAGGTCAGTGAAGACAGAT: the PBM binding z-score was 1.76 in assay [1]; 3.65 in assay [2]; 0.856 in [3]; 0.281 in [4]; 3.83 in [5]; 6.15 in assay [6]. Moreover, the PBM binding z-score is 2.57 in assay [7]; 4.89 in assay [8]; 2.28 in assay [9]; 4.5 in [10]; 4.84 in [11]; 5.47 in [12]. The PBM binding z-score in assay [13] worked out at 5.84; in [14] it was 2.74; in assay [15], 4.75; in assay [16], 4.89; in assay [17], 3.13; in assay [18], 6.01. This sequence also came in with a PBM binding z-score in [19] of 3.59.

Turning to CCTACTGGGACAAGGTCATTGATCAGTCAAAGCA, the PBM binding z-score in [1] is 3.79; in [2], 4.66; in [3], -0.0252; in assay [4] it was -0.0828; in [5], 2.28; in assay [6], 3.8. Besides, the PBM binding z-score was determined as 1.59 in assay [7]; 3.89 in assay [8]; 0.375 in [9]; 3.26 in [10]; 3.22 in assay [11]; 4 in assay [12]. Also, the PBM binding z-score in assay [13] is 3.34; in assay [14] it was 1.7; in assay [15], 3.71; in [16], 3.47; in assay [17], 2.27; in [18] it was 3.48. This sequence also came in with a PBM binding z-score in assay [19] of 3.29.

For CCTGCTAGGTCATGGTCAGATAATCTACAGTATG, the PBM binding z-score in [1] came out at 4.17; in assay [2] it was 3.84; in assay [3], 0.574; in [4], 0.147; in [5] it was 1.88; in assay [6], 1.35. Also, the PBM binding z-score is -0.264 in [7]; 2.59 in assay [8]; 0.0727 in [9]; 3.92 in [10]; 3.05 in assay [11]; 3.94 in [12]. The PBM binding z-score in assay [13] was determined as 4.66; in assay [14], 1.69; in [15] it was 3.04; in assay [16] it was 3.1; in assay [17] it was 1.49; in [18] it was 1.62. In addition, in assay [19], the PBM binding z-score is 0.43.

Take GGAACGATGGCATTCGAGTTGATAGCATGGCGAT: the PBM binding z-score in assay [1] is -0.377; in assay [2], -0.247; in assay [3], -0.636; in assay [4], -0.427; in [5] it was -0.633; in [6], -0.0726. Besides, the PBM binding z-score was -0.789 in [7]; -0.647 in [8]; -0.81 in assay [9]; -0.501 in assay [10]; -1.05 in assay [11]; -0.259 in [12]. Besides, the PBM binding z-score in assay [13] is -0.016; in assay [14], -0.146; in [15], -0.284; in [16], 0.175; in assay [17], -0.974; in assay [18] it was -0.32. This sequence also showed a PBM binding z-score in assay [19] of -0.268.
